Results reported in PubChem BioAssay (NCI).
The panel holds about 83,000 compounds, 20% with a hit somewhere; the sample as a whole holds those more often.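 96-well plates, one dose, 48 hours. Percent growth reported; active if below 10.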 Activity calls are given as the source filed them.

Key:
Assay in all cases: NCI-60 one-dose screen, 48 h (100 = growth as untreated, 0 = no growth, -100 = all killed)
SK-MEL-2 melanoma = conditions: 10 µM unless noted
EKVX NSCLC = conditions: 10 µM unless noted
SN12C renal = conditions: 10 µM unless noted
UO-31 renal = conditions: 10 µM unless noted
TK-10 renal = conditions: 10 µM unless noted
ACHN renal = conditions: 10 µM unless noted
CAKI-1 renal = conditions: 10 µM unless noted
CCRF-CEM leukemia = conditions: 10 µM unless noted
MOLT-4 leukemia = conditions: 10 µM unless noted
SR leukemia = conditions: 10 µM unless noted
RPMI-8226 leukemia = conditions: 10 µM
OVCAR-8 ovarian = conditions: 10 µM unless noted
OVCAR-4 ovarian = conditions: 10 µM unless noted
SK-OV-3 ovarian = conditions: 10 µM
OVCAR-3 ovarian = conditions: 10 µM unless noted
HS 578T breast = conditions: 10 µM unless noted
OVCAR-5 ovarian = conditions: 10 µM unless noted
IGROV1 ovarian = conditions: 10 µM unless noted
NCI/ADR-RES ovarian = conditions: 10 µM unless noted
A498 renal = conditions: 10 µM unless noted

Measured: growth

O=C(COc1cccc(/C=C2\COc3ccccc3C2=O)c1)c1ccccc1
active: CCRF-CEM leukemia -32.7% | MOLT-4 leukemia -21.9% | SR leukemia -62.4% | RPMI-8226 leukemia -51.1% | HS 578T breast -28.2%
inactive: SK-MEL-2 melanoma 70.7% | EKVX NSCLC 84% | SN12C renal 84.9% | UO-31 renal 75.1% | TK-10 renal 92.2% | ACHN renal 86.8% | CAKI-1 renal 53.2% | OVCAR-8 ovarian 19.1% | OVCAR-4 ovarian 79.2% | SK-OV-3 ovarian 98.7% | OVCAR-3 ovarian 80.3%

COc1ccc(OC2=CC(=O)c3ccc(C)nc3C2=O)cc1
inactive: SK-MEL-2 melanoma 99.5% | EKVX NSCLC 96.5% | SN12C renal 88.3% | UO-31 renal 92.3% | TK-10 renal 112% | ACHN renal 51.4% | CAKI-1 renal 82.5% | CCRF-CEM leukemia 18.5% | MOLT-4 leukemia 66.5% | SR leukemia 51.2% | RPMI-8226 leukemia 79.7% | OVCAR-8 ovarian 80.7% | OVCAR-5 ovarian 114% | IGROV1 ovarian 87.8% | OVCAR-3 ovarian 72.3% | HS 578T breast 83.2% | NCI/ADR-RES ovarian 87.5%

CCCCC1COc2cccc3c(SCC(=O)N(C)c4cccc5ccccc45)cc[n+]1c23 (configuration not stated)
inactive: SK-MEL-2 melanoma 102% | EKVX NSCLC 109% | SN12C renal 98.7% | UO-31 renal 94.1% | TK-10 renal 96.2% | ACHN renal 104% | CAKI-1 renal 98.7% | CCRF-CEM leukemia 99.8% | MOLT-4 leukemia 102% | SR leukemia 96.1% | OVCAR-8 ovarian 102% | OVCAR-5 ovarian 112% | OVCAR-4 ovarian 99% | IGROV1 ovarian 111% | OVCAR-3 ovarian 107% | HS 578T breast 108% | NCI/ADR-RES ovarian 104%

O=c1oc2ccccc2cc1-c1csc(N=Nc2c(O)[nH]c3ccc(Br)cc23)n1
inactive: SK-MEL-2 melanoma 107% | EKVX NSCLC 95.8% | SN12C renal 98.7% | UO-31 renal 86.3% | TK-10 renal 111% | ACHN renal 97.9% | CAKI-1 renal 93.4% | CCRF-CEM leukemia 97.2% | MOLT-4 leukemia 120% | SR leukemia 114% | RPMI-8226 leukemia 109% | OVCAR-8 ovarian 102% | OVCAR-5 ovarian 97.6% | IGROV1 ovarian 99.8% | OVCAR-3 ovarian 108% | HS 578T breast 93.3% | NCI/ADR-RES ovarian 103%

NC(=O)c1cccc(-n2ccc3cc(NC(=O)Nc4ccc(Cl)c(Cl)c4)ccc32)n1
inactive: SK-MEL-2 melanoma 88.3% | EKVX NSCLC 68.3% | SN12C renal 86.8% | UO-31 renal 95.5% | TK-10 renal 80.7% | ACHN renal 74.5% | CAKI-1 renal 57.6% | CCRF-CEM leukemia 59.2% | MOLT-4 leukemia 50.7% | SR leukemia 45.5% | OVCAR-8 ovarian 80.9% | OVCAR-5 ovarian 106% | OVCAR-4 ovarian 68.2% | IGROV1 ovarian 87.9% | OVCAR-3 ovarian 82.9% | HS 578T breast 58.5% | NCI/ADR-RES ovarian 91.8%

COC(=O)c1c2c(c(C)[n+]([O-])c1C)C(=O)C=C(NCc1ccc(F)cc1)C2=O
active: SK-MEL-2 melanoma -31.3% | EKVX NSCLC -57% | SN12C renal -88.8% | UO-31 renal -21% | ACHN renal -45.2% | CAKI-1 renal -0.887% | CCRF-CEM leukemia 4.77% | MOLT-4 leukemia -35.2% | SR leukemia 2.14% | RPMI-8226 leukemia -20.9% | OVCAR-8 ovarian 2.54% | OVCAR-5 ovarian -68.8% | IGROV1 ovarian -59.4% | OVCAR-3 ovarian -35.9% | HS 578T breast -16.6% | NCI/ADR-RES ovarian -16.7%
inactive: TK-10 renal 13.6%

O=C(NCc1ccc(F)cc1)C1CN(c2ccc(Cl)cc2)N(c2ccc(Cl)cc2)C1=O (configuration not stated)
inactive: SK-MEL-2 melanoma 64.6% | EKVX NSCLC 74.8% | SN12C renal 83% | UO-31 renal 51% | TK-10 renal 100% | ACHN renal 75.6% | CAKI-1 renal 57.6% | CCRF-CEM leukemia 61.8% | MOLT-4 leukemia 37.1% | SR leukemia 24.3% | OVCAR-8 ovarian 80% | OVCAR-5 ovarian 85.6% | OVCAR-4 ovarian 66.6% | IGROV1 ovarian 77.4% | HS 578T breast 52.6% | NCI/ADR-RES ovarian 52.9%
active: OVCAR-3 ovarian 9.08%

CC1SC(c2cccc(Oc3ccccc3)c2)N(CCc2cccs2)C1=O (configuration not stated)
active: SK-MEL-2 melanoma -75.7% | EKVX NSCLC -24.1% | SN12C renal -86.3% | UO-31 renal -17.7% | TK-10 renal -16.2% | ACHN renal -12.8% | CAKI-1 renal -37.4% | MOLT-4 leukemia -2.19% | SR leukemia -2.19% | RPMI-8226 leukemia -13.5% | OVCAR-8 ovarian 0% | OVCAR-5 ovarian -13.9% | OVCAR-4 ovarian 8.45% | SK-OV-3 ovarian -8.94% | IGROV1 ovarian -23.6% | OVCAR-3 ovarian -98.1% | HS 578T breast -44.8% | NCI/ADR-RES ovarian -28%

CCCCCCCC/C=C\CCCCCCCCOc1cccc(CC(=O)NCC[N+]2(C)CCCCC2)c1
inactive: SK-MEL-2 melanoma 91.8% | EKVX NSCLC 78.7% | SN12C renal 47.8% | UO-31 renal 86.8% | TK-10 renal 76.8% | ACHN renal 94.7% | CAKI-1 renal 70.3% | CCRF-CEM leukemia 38.5% | MOLT-4 leukemia 57% | SR leukemia 34.7% | RPMI-8226 leukemia 67.1% | OVCAR-8 ovarian 74.3% | OVCAR-5 ovarian 39.6% | OVCAR-4 ovarian 66.3% | OVCAR-3 ovarian 89.9% | HS 578T breast 73.9% | NCI/ADR-RES ovarian 102%
active: IGROV1 ovarian -37%

O=C(N/N=C(\CS(=O)(=O)c1ccccc1)c1cc2ccccc2oc1=O)c1ccccc1
inactive: SK-MEL-2 melanoma 115% | EKVX NSCLC 101% | SN12C renal 101% | UO-31 renal 94% | TK-10 renal 119% | ACHN renal 101% | CAKI-1 renal 96.4% | CCRF-CEM leukemia 106% | MOLT-4 leukemia 115% | SR leukemia 101% | RPMI-8226 leukemia 112% | OVCAR-8 ovarian 100% | OVCAR-5 ovarian 101% | IGROV1 ovarian 109% | OVCAR-3 ovarian 111% | HS 578T breast 106% | NCI/ADR-RES ovarian 107%

Cc1ccccc1-c1cc(-c2ccc(Br)s2)[nH]c(=O)c1C#N
inactive: SK-MEL-2 melanoma 113% | EKVX NSCLC 85.6% | SN12C renal 102% | UO-31 renal 83.3% | TK-10 renal 109% | ACHN renal 101% | CAKI-1 renal 88.1% | CCRF-CEM leukemia 106% | MOLT-4 leukemia 92.7% | SR leukemia 100% | RPMI-8226 leukemia 102% | OVCAR-8 ovarian 105% | OVCAR-5 ovarian 104% | OVCAR-4 ovarian 108% | IGROV1 ovarian 96.5% | OVCAR-3 ovarian 113% | HS 578T breast 96% | NCI/ADR-RES ovarian 98.5%

O=C1CCC(N2Cc3c(C#CCCCNC(=O)c4cc5c(o4)C(=O)c4ccccc4C5=O)cccc3C2=O)C(=O)N1 (configuration not stated)
inactive: EKVX NSCLC 64.4% | UO-31 renal 86.4% | TK-10 renal 101% | ACHN renal 71.7% | CAKI-1 renal 78.7% | CCRF-CEM leukemia 12.3% | SR leukemia 12.1% | OVCAR-5 ovarian 20.2% | NCI/ADR-RES ovarian 89.6%
active: SK-MEL-2 melanoma -26.6% | SN12C renal -92.2% | MOLT-4 leukemia 8.52% | OVCAR-8 ovarian 4.59% | OVCAR-4 ovarian -98.5% | IGROV1 ovarian -5.62% | OVCAR-3 ovarian -37.3% | HS 578T breast -32.8%

COc1ccc(-c2csc3c2-n2cccc2C3=O)cc1O
active: CCRF-CEM leukemia 0.363% | MOLT-4 leukemia -10.8% | SR leukemia -6.8% | RPMI-8226 leukemia -19.8% | OVCAR-8 ovarian 5.09% | SK-OV-3 ovarian 1.75% | OVCAR-3 ovarian -38.7% | NCI/ADR-RES ovarian -25.4%
inactive: SK-MEL-2 melanoma 26.9% | EKVX NSCLC 56% | SN12C renal 29.6% | UO-31 renal 31.5% | TK-10 renal 51.3% | ACHN renal 31.7% | A498 renal 38.5% | OVCAR-5 ovarian 84.5% | OVCAR-4 ovarian 37.4% | IGROV1 ovarian 20.3% | HS 578T breast 32.7%

O=C(c1ccc2ncc(-c3nc(NC4CC4)ncc3F)n2c1)N1CCOCC1
active: UO-31 renal -33.4% | ACHN renal 0.254% | CAKI-1 renal 3.25% | SR leukemia 3.87% | OVCAR-5 ovarian 9.93% | IGROV1 ovarian 8.94% | OVCAR-3 ovarian -22.2% | HS 578T breast 4.89%
inactive: SK-MEL-2 melanoma 27.7% | EKVX NSCLC 49.2% | SN12C renal 30.1% | TK-10 renal 41.9% | CCRF-CEM leukemia 19.5% | MOLT-4 leukemia 16% | RPMI-8226 leukemia 25.7% | OVCAR-8 ovarian 18.5% | OVCAR-4 ovarian 63.2% | NCI/ADR-RES ovarian 48.2%

O=c1oc2ccccc2cc1-c1csc(N/N=C/c2cc3ccccc3nc2Cl)n1
inactive: SK-MEL-2 melanoma 106% | EKVX NSCLC 96.1% | SN12C renal 90.6% | UO-31 renal 91% | TK-10 renal 116% | ACHN renal 101% | CAKI-1 renal 87.5% | CCRF-CEM leukemia 111% | MOLT-4 leukemia 132% | SR leukemia 129% | RPMI-8226 leukemia 108% | OVCAR-8 ovarian 103% | OVCAR-5 ovarian 98.6% | IGROV1 ovarian 93.3% | OVCAR-3 ovarian 108% | HS 578T breast 107% | NCI/ADR-RES ovarian 99.7%

CCCCCCCC/C=C\CCCCCCCCOc1cccc(CC(=O)NCC[N+]2(C)CCOCC2)c1
active: IGROV1 ovarian 0.48%
inactive: SK-MEL-2 melanoma 104% | EKVX NSCLC 94.6% | SN12C renal 81.5% | UO-31 renal 82.1% | TK-10 renal 75.1% | ACHN renal 94% | CAKI-1 renal 70.1% | CCRF-CEM leukemia 61.6% | MOLT-4 leukemia 72.1% | SR leukemia 55.7% | OVCAR-8 ovarian 93.8% | OVCAR-5 ovarian 65.5% | OVCAR-4 ovarian 90.3% | OVCAR-3 ovarian 98.7% | HS 578T breast 80.9% | NCI/ADR-RES ovarian 112%

COc1cc(/C=N/NC(=O)c2cnn3c2NC(c2ccccc2)C3)ccc1OC1CCCC1 (configuration not stated)
inactive: SK-MEL-2 melanoma 18.6% | EKVX NSCLC 44.9% | SN12C renal 46.1% | UO-31 renal 33.1% | TK-10 renal 60.2% | ACHN renal 35.6% | CAKI-1 renal 32.2% | CCRF-CEM leukemia 24.3% | MOLT-4 leukemia 41.6% | SR leukemia 35.2% | RPMI-8226 leukemia 17.9% | OVCAR-8 ovarian 49.1% | OVCAR-5 ovarian 59.7% | OVCAR-4 ovarian 44.6% | IGROV1 ovarian 42.6% | NCI/ADR-RES ovarian 14%
active: OVCAR-3 ovarian -32.9% | HS 578T breast -18%

COc1cc2oc(-c3ccc(O)cc3)cc(=O)c2c(O)c1I
inactive: SK-MEL-2 melanoma 103% | EKVX NSCLC 87.8% | SN12C renal 100% | UO-31 renal 93% | TK-10 renal 109% | ACHN renal 98.7% | CAKI-1 renal 96.6% | CCRF-CEM leukemia 94.9% | MOLT-4 leukemia 111% | SR leukemia 79.3% | RPMI-8226 leukemia 87.1% | OVCAR-8 ovarian 96.3% | OVCAR-5 ovarian 104% | IGROV1 ovarian 114% | OVCAR-3 ovarian 117% | HS 578T breast 103% | NCI/ADR-RES ovarian 98%
